In PubChem BioAssay (NCI):
The panel holds about 83,000 compounds, 20% with a hit somewhere; the sample as a whole holds those more often.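 Results are percent growth after 48 hours of single-concentration exposure. 100 means growth as in untreated cells, lower positive values show inhibition; negative values down to -100 show cell death.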 Active and inactive are the calls of the source. The calls were made as follows: active = growth percent below 10; inactive = the rest.

Test system: HL-60(TB) leukemia
Test: NCI-60 one-dose screen, 48 h (100 = growth as untreated, 0 = no growth, -100 = all killed)
Settings: 10 µM unless noted

Structure (SMILES)	growth
COc1ccc(-c2nc(-c3nc4ccc(Cl)cc4[nH]3)c3ccccn23)cc1	82.8% (inactive)
NCCCn1c2c(c3cc(-c4ccn[nH]4)ccc3c1=O)C(=O)c1ccccc1-2	39.6% (inactive)
COc1ccc(N2CCN(C(=O)c3sc4nc(C)c(Br)c(C)c4c3N)CC2)cc1	95.7% (inactive)
C[C@@]1(N2C(=O)OC[C@@H]2c2ccccc2)C(=O)N([C@H](CC(=O)N2CCC(N3CCCCC3)CC2)C(=O)NCc2cccc(C(F)(F)F)c2)[C@@H]1/C=C/c1ccccc1	81% (inactive)
NC(=S)N/N=C(/c1ccccc1)c1ccccc1N	73.3% (inactive)
O=S(=O)(CCN1CCOCC1)Nc1cc(-c2ccc3ncnc(Nc4ccc(F)c(Cl)c4)c3c2)cnc1Cl	27.3% (inactive)
COc1ccc(C2CC(=O)c3c(O)c(OC)c(OC)c(OC)c3O2)cc1O (stereo unspecified)	-4.32% (active)
CC1(C)CC[C@]2(C(=O)N[C@H](CO)Cc3ccccc3)CC[C@]3(C)C(=CC[C@@H]4[C@@]5(C)CCCNC(C)(C)[C@@H]5CC[C@]43C)[C@@H]2C1	31.2% (inactive)
COc1cc(C2=NN(C(C)=O)C(c3ccc(N(C)C)cc3)C2)cc(OC)c1OC (stereo unspecified)	89.6% (inactive)
O=C(Cn1cc(CN2C(=O)c3ccccc3S2(=O)=O)nn1)Nc1ccc([N+](=O)[O-])cc1Cl	94.6% (inactive)
COc1cc2c3c(n(C4CCNCC4)c(=O)c2cc1OC)-c1cc2c(cc1C3=O)OCO2	-50.3% (active)
O=C1/C(=C/N2N=C(c3ccc(Cl)cc3)CC2c2ccccc2O)SC(=S)N1c1cccc(C(F)(F)F)c1 (stereo unspecified)	52.2% (inactive)
COc1cc(C2CC(c3ccc(N(C)C)cc3)=NN2C(C)=O)cc(OC)c1OC (stereo unspecified)	-3.98% (active)
C/C=C/C/C=C/[C@H](C)C[C@H](O)[C@@H]1C[C@@H]2O[C@H]2/C=C/[C@@H]2OC(C)(C)O[C@H]2/C=C/C[C@H](C)CC(=O)O1	31.2% (inactive)
N=C(N)SCc1cccc2c(CSC(=N)N)cccc12	93.4% (inactive)
C=CC(C)(C)n1cc(C2=C(O)C(=O)C(c3cn(C(C)(C)C=C)c4ccccc34)=C(O)C2=O)c2ccccc21	69.4% (inactive)
CCOC(=O)c1[nH]c(-c2ccc(Cl)cc2)cc1-c1cccnc1	-20.7% (active)
Nc1nnc2cc(F)ccc2n1	107% (inactive)

Structure (SMILES)	growth
S=C=NP1(N=C=S)=NP(N=C=S)(N=C=S)=NP(N=C=S)(N=C=S)=NP(N=C=S)(N=C=S)=N1 (stereo unspecified)	60.7% (inactive)
CCCCC#Cc1c(I)n(C2OC(CO[Si](C)(C)C(C)(C)C)C3OC(C)(C)OC32)c(=O)n(C(=O)c2ccccc2)c1=O (stereo unspecified)	20.4% (inactive)
Cn1cc(-c2csc(-c3cn(C)c4ncccc34)n2)c2cccnc21	95.2% (inactive)
CC(=O)c1cc2c(N)c(C(=O)Nc3cccc4ccccc34)sc2nc1C	-10.7% (active)
Clc1ccc(-c2nnc(COc3ccccc3Cl)o2)cc1	120% (inactive)
COc1ccc(C2CC(c3cnccn3)=NN2)cc1OC (stereo unspecified)	46.5% (inactive)
COc1ccc(C(=O)c2cc3c(N)c(C(=O)Nc4ccccc4)sc3nc2C)cc1	-46% (active)
COc1cc(/C=C2\CCC/C(=C\c3cc(CN4CCCC4)c(O)c(OC)c3)C2=O)cc(CN2CCCC2)c1O	5.18% (active)
O=C(Nc1ccncc1)C(=O)c1cn(S(=O)(=O)c2ccc(Oc3ccccc3)cc2)c2ccccc12	70.5% (inactive)
O=C(CNc1ccc(Cl)cc1)Nc1ccc(-c2nc3ccccc3s2)cc1	71% (inactive)
CCN(C(=O)c1ccc2c3c(cccc13)C=C2)c1ccccc1	86.4% (inactive)
Cc1cccc2c1C[C@@]1(C2=O)C(c2ccc(C(C)(C)C)cc2)=NOS1=O (stereo partly specified)	100% (inactive)
O=C(NCc1ccccc1O)c1cccc2ccccc12	66.7% (inactive)
Clc1ccc(CCC(Cn2ccnc2)Sc2c(Cl)cccc2Cl)cc1 (stereo unspecified)	2.26% (active)
CCOC(=O)c1c(C(=O)OCC)c2cc(-c3ccn4c(C(=O)c5ccccc5)c(C(=O)OCC)c(C(=O)OCC)c4c3)ccn2c1C(=O)c1ccccc1	86.3% (inactive)
O=C(NC1CC1)c1ccc(-c2nc3ccc4[nH]ncc4c3c3c2CCCC3)cc1	28.6% (inactive)
COc1ccc(/C=C(\C#N)n2nnc3cc(F)c(F)cc32)cc1	13.8% (inactive)
O=C1/C(=C/c2ccc([N+](=O)[O-])s2)Oc2ccc(Br)cc21	-22.3% (active)
